In the supplement of paper PMC7380943:
Structures can show the parent of a compound that is named as a salt.

system: CLZ3 (HCA2 human fibroblast dual HR-NHEJ reporter); assay: HR repair efficiency (tdTomato+ cells) relative to control (log10 fold); higher = more homologous recombination; settings: 5 µM; doxycycline 0.5 ug/mL
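Further: compound given one day before doxycycline, which switches on I-SceI endonuclease expression to create double-strand breaks within the integrated reporter.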

Point of comparison: N#C/C=C1/C=C[C@@H](O)[C@H](O)[C@H]1O[C@@H]1O[C@H](CO)[C@@H](O)[C@H](O)[C@H]1O [Lithospermoside], “HR repair efficiency (log10)” value 0.0424. Against it:
- c1c2c(cc3c1OCO3)-c1cc3ccc4c(c3c[n+]1CC2)OCO4 [Coptisine Chloride] — within 0.2 log units, 0.0577
- N#CCc1ccc2c(c1)OCO2 [Homopiperonylonitrile] — within 0.2 log units, 0.127
- COc1cc(C2OCC3C(c4cc(OC)c(O[C@@H]5O[C@H](CO)[C@@H](O)[C@H](O)[C@H]5O)c(OC)c4)OCC23)cc(OC)c1O[C@H]1O[C@@H](CO)[C@H](O)[C@@H](O)[C@@H]1O (stereo partly specified) [Eleutheroside E] — within 0.2 log units, -0.0597
- O=c1ccc2cc(O[C@@H]3O[C@H](CO)[C@@H](O)[C@H](O)[C@H]3O)c(O)cc2o1 [Aesculin] — within 0.2 log units, 0.148
- CCN1C[C@]2(COC)[C@H](O)C[C@H](OC)[C@@]34[C@@H]5C[C@@]6(O)[C@H](OC(=O)c7ccccc7)[C@@H]5[C@@](OC(C)=O)([C@@H]([C@H](OC)[C@H]23)[C@@H]14)[C@@H](O)[C@@H]6OC [Aconitine] — within 0.2 log units, 0.0783
- CC1=C2C[C@H]3[C@@H](CC(=O)[C@H]4C[C@@H](O)CC[C@@]43C)[C@@H]2CC[C@]12O[C@@H]1C[C@H](C)CN[C@H]1[C@H]2C [Peimisine] — within 0.2 log units, -0.00991
- CC(C)=CCC[C@@](C)(O)[C@H]1CC[C@]2(C)[C@@H]1[C@H](O)C[C@@H]1[C@@]3(C)CC[C@H](O[C@@H]4O[C@H](CO)[C@@H](O)[C@H](O)[C@H]4O)C(C)(C)[C@@H]3CC[C@]12C [R-Ginsenoside Rh2] — within 0.2 log units, -0.111
- CCN1C[C@]2(COC)CC[C@H](O)[C@]34C1[C@H]([C@H](OC)[C@H]23)[C@@]1(O)C[C@H](OC)[C@H]2C[C@@H]4[C@@H]1[C@H]2O [Neoline] — lower, -0.186
- N#C[C@H](O[C@@H]1O[C@H](CO[C@@H]2O[C@H](CO)[C@@H](O)[C@H](O)[C@H]2O)[C@@H](O)[C@H](O)[C@H]1O)c1ccccc1 [Amygdalin] — within 0.2 log units, 0.107
- CCC(C)C(=O)O[C@@H]1[C@@H](OC(C)=O)[C@]2(C)[C@H](C(C)=O)CC[C@@]23O[C@]32CC[C@H]3C[C@@H](O[C@H]4C[C@@H](OC)[C@H](O[C@@H]5O[C@H](C)[C@@H](O)[C@@H](OC)[C@H]5O)[C@@H](C)O4)CC[C@]3(C)[C@@H]12 (stereo partly specified) [Tenacissoside H] — within 0.2 log units, 0.0233
- COc1cccc2c1cc([N+](=O)[O-])c1c(C(=O)O)cc3c(c12)OCO3 [Aristolochic acid A] — within 0.2 log units, 0.0578
- c1cc2c(cc1[C@H]1OC[C@H]3[C@@H]1CO[C@H]3c1ccc3c(c1)OCO3)OCO2 [Asarinin] — lower, -0.223
- Oc1cc(O)cc(/C=C/c2ccc(O)cc2O)c1 [Oxy-Resveratrol] — lower, -0.164
- CCN1C[C@]2(C)CC[C@H](OC)[C@@]34C1[C@]1(OCO[C@@]15C[C@H](OC)[C@H]1C[C@]3(O)[C@@H]5[C@H]1OC)[C@@H](OC(C)=O)[C@H]24 [Deltaline] — lower, -0.263
- COC[C@@]12CC[C@H](OC)[C@]34C([C@H]([C@H](OC)[C@H]13)[C@]1(O)[C@H]3[C@@H](OC(=O)c5ccccc5)[C@](O)(C[C@H]34)[C@@H](OC)[C@@H]1O)N(C)C2 [Benzoylhypaconine] — within 0.2 log units, 0.00783
- COc1c(C)c(O)cc2[o+]c(-c3ccccc3)ccc12.[O-][Cl+3]([O-])([O-])[O-] [Dracorhodin perochlorate] — within 0.2 log units, 0.0436
- C=C[C@H]1CN2CC[C@]3(C(=O)Nc4ccccc43)[C@@H]2C[C@@H]1/C(=C\OC)C(=O)OC [Corynoxeine] — within 0.2 log units, -0.139
- COc1cc([C@H]2OC[C@H]3[C@H]2CO[C@@H]3c2cc(OC)c(O[C@@H]3O[C@H](CO)[C@@H](O)[C@H](O)[C@H]3O)c(OC)c2)cc(OC)c1O[C@@H]1O[C@H](CO)[C@@H](O)[C@H](O)[C@H]1O [Eleutheroside D] — within 0.2 log units, -0.0848
- O=C(O)[C@@H]1[C@H](C(=O)O)[C@H]2CC[C@@H]1O2 [Endothall Disodium Salt] — within 0.2 log units, 0.143
- CC(C)=CCC[C@](C)(O)[C@H]1CC[C@]2(C)[C@@H]1[C@H](O)C[C@@H]1[C@@]3(C)CC[C@H](O)C(C)(C)[C@@H]3[C@@H](O[C@@H]3O[C@H](CO)[C@@H](O)[C@H](O)[C@H]3O)C[C@]12C [Ginsenoside Rh1] — higher, 0.25
